Results filed as inconclusive are left out. The source made the active and inactive calls. Calls follow the shape of the dose curve; as a rule, active = well fitted inhibition curve with a large enough effect; inconclusive = small, poorly fitted or top-dose-only effect; inactive = flat fitted curve, though single readings scatter.
How the values were obtained:
Test in all cases: qHTS profiling for inhibitors of Plasmodium falciparum proliferation (AID 504749); also: nearly all actives have a fitted effect of over 60% in size
Settings in all cases: P. falciparum in erythrocytes, SYBR Green DNA, 72 h; series mostly up to 28.7 µM
CP250 = test system: CP250
Outline: (§1)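 P. falciparum-infected erythrocytes (0.3% parasitemia, 2.5% hematocrit final) were exposed to compounds for 72 h at 37 C in 5% CO2, then lysed with SYBR Green buffer overnight at room temperature; parasite DNA fluorescence was normalized to artemisinin and DMSO controls.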

CP252 = test system: CP252
Outline: as §1

CP256 = test system: CP256
Outline: as §1

CP260 = test system: CP260
Outline: as §1

CP262 = test system: CP262
Outline: as §1

CP265 = test system: CP265
Outline: as §1

CP266 = test system: CP266
Outline: as §1

CP268 = test system: CP268
Outline: as §1

CP269 = test system: CP269
Outline: as §1

CP286 = test system: CP286
Outline: as §1

CP291 = test system: CP291
Outline: as §1

CP297 = test system: CP297
Outline: as §1

CP305 = test system: CP305
Outline: as §1

CP315 = test system: CP315
Outline: as §1

CP325 = test system: CP325
Outline: as §1

CP329 = test system: CP329
Outline: as §1

CP335 = test system: CP335
Outline: as §1

DFO2036 = test system: DFO2036
Outline: as §1

DIV14 = test system: DIV14
Outline: as §1

DIV17 = test system: DIV17
Outline: as §1

Measured: Potency

CCCCC(CC)COS(=O)(=O)O (stereo not given)
inactive: all assays above

CCOC(=S)SSC(=S)OCC
inactive: all assays above

O=P(O)(O)O
inactive: all assays above

O=P(O)(O)OP(=O)(O)OP(=O)(O)O
inactive: all assays above

CCN(CC)C(=O)c1cccnc1
inactive: all assays above

O=C(O)COc1ccccc1/C=N/NC(=O)c1ccncc1
inactive: all assays above

CC1CCCCN1CCCOC(=O)c1ccccc1 (stereo not given)
inactive: all assays above

CC(=O)Nc1ccc(OC(=O)c2ccccc2O)cc1
inactive: all assays above

CN(CCO)CC(O)Cn1cnc2c1c(=O)n(C)c(=O)n2C (stereo not given) (tested in a mixture with another compound)
inactive: all assays above

CC(C)Cc1ccc([C@@H](C)C(=O)NS(C)(=O)=O)cc1
inactive: all assays above

S=C1SCN(Cc2ccccc2)CN1Cc1ccccc1
inactive: all assays above

c1ccc2ccccc2c1
inactive: all assays above

CC1CC(O)CC(C)(C)C1 (stereo not given)
inactive: all assays above

O=C1c2ccccc2C(=O)C1c1ccc(Cl)cc1
inactive: all assays above

Source: PubChem BioAssay (NCATS)
